# How the values were obtained:
# Details in all cases: concentration: 1 μM,replicates: in singlicate; n = 1
# [1] = system: CAMK1
# [2] = system: CAMK2A
# [3] = system: CAMK2B
# [4] = system: CAMK2D
# [5] = system: CAMK2G
# [6] = system: CAMK4
# [7] = system: CAMKK1
# [8] = system: CAMKK2
# [9] = system: CASK
# [10] = system: T1, CDC2L1
# T1 construct: gene CDK11B
# 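Further: KINOMEscan kinase panel screen.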
SMILES,%Inh [1],%Inh [2],%Inh [3],%Inh [4],%Inh [5],%Inh [6],%Inh [7],%Inh [8],%Inh [9],%Inh [10]
O=C(Nc1n[nH]c2cc(-c3ccco3)ccc12)C1CC1 [SB-737447],5%,39%,34%,3%,4%,0%,4%,5%,17%,0%
CCNCC(Cc1ccccc1)NC(=O)c1cc(Br)c(-c2ccnc3[nH]ccc23)s1.Cl.Cl (stereo not shown) [GSK1383280],41%,0%,0%,23%,34%,21%,19%,25%,0%,16%
CC(C(=O)NC1CCN(c2ccnc(Nc3ccc(F)cc3)n2)C1)c1ccc(Cl)cc1 (stereo not shown) [GSK1379713],8%,0%,0%,2%,26%,0%,0%,5%,0%,0%
c1ccc(Oc2ccc(Nc3ccnc4ccc(-c5ccccn5)cc34)cc2)cc1 [GW407034],1%,0%,0%,7%,16%,0%,0%,9%,8%,0%
COc1cc2c(Nc3ccc(NC(=O)c4ccccc4)cc3)ncnc2cc1OCCCN1CCOCC1 [GSK301329],40%,0%,0%,0%,1%,0%,0%,0%,17%,0%
COC(=O)c1cccc(NC(=O)NC2CCN(c3ccnc(NCc4ccc(F)cc4)n3)CC2)c1 [GSK1379860],0%,0%,0%,0%,1%,0%,0%,0%,0%,0%
Cc1ccn2nc(-c3ccc(F)cc3)c(-c3ccncc3)c2c1.Cl [GW457859],16%,0%,0%,0%,15%,0%,0%,9%,6%,0%

# — article PMC5540273 (PLoS ONE, 2017)
